Test results published in the supplement of paper PMC10849652.
About 7,900 targets were measured; listed, in parts, are those with a hit and a random draw of the rest. About 0.6% of all pairs of compound and target were hits. Unmarked numbers belong to inactive results.

Experiments:
Experiment in all cases: log2 fold change, soluble protein after heating vs DMSO (PISA); higher = thermal stabilisation; K562 cells, 10 uM, 30 min; active = over 0.2 and 3.5 SD of the protein, either way, in both replicates (recomputed)
[1] = compound: C#Cc1cccc(Nc2ncnc3cc(OCCOC)c(OCCOC)cc23)c1 [erlotinib]
Outline: (§1)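 K562 cells at 2×10^6 cells/mL were treated with 10 μM compound for 30 min. Aliquots were heated for 3 min across 48°C-58°C, pooled, and extracted in PBS with 0.5% NP-40 at 4°C; soluble protein was the supernatant after 21,000xg for 90 min. Soluble protein was quantified by TMTpro 16plex LC-MS/MS with channel sums equalised, and reported as log2 fold change in thermal stability against DMSO controls, with values from duplicates.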

[2] = compound: C/C(=N\NC(=O)C1=CC(=CC=C1)S(=O)(=O)N2CCOCC2)/C3=C(C=CC(=C3)Cl)O
Outline: as §1

[3] = compound: C1=CC(=C(C=C1Cl)C2=NC3=NC=CN=C3C(=N2)NC4=CC=NC=C4)F
Outline: as §1

[4] = compound: C1=CC(=CC=C1C2=NC3=C(N2)C=C(C=C3)C(=O)N)OC4=CC=C(C=C4)Cl
Outline: as §1

[5] = compound: C1=CC2=C(C=CC(=C2)/C=C\3/C(=O)NC(=NCC4=CC=CS4)S3)N=C1
Outline: as §1

[6] = compound: C1=CC2=NC=CN=C2C=C1/C=C/3\C(=O)NC(=O)S3
Outline: as §1

[7] = compound: C1=CC=C(C=C1)C2=NC(=C(N2)C3=CC=NC=C3)C4=CC(=C(C=C4)Cl)O
Outline: as §1

[8] = compound: C1=CC=C2C(=C1)C3=NNC4=CC=CC(=C43)C2=O
Outline: as §1

[9] = compound: C1CCN(C1)C(=O)NC2=CC=CC(=C2)NC3=NC=C(C(=N3)NCCC4=CN=CN4)Br
Outline: as §1

[10] = compound: C1CN(CCC1(CC2=CC=C(C=C2)Cl)N)C3=NC=NC4=C3C=CN4
Outline: as §1

[11] = compound: C1COCCN1CCN2C3=CC=CC=C3N=C2NC(=O)C4=CC(=CC=C4)[N+](=O)[O-] [IRAK-1-4 Inhibitor I]
Outline: as §1

[12] = compound: C=CC(=O)N1CCC[C@@H](n2nc(-c3ccc(Oc4ccccc4)cc3)c3c(N)ncnc32)C1 [ibrutinib]
Outline: as §1

[13] = compound: CC(=O)c1cnc2ccc(-c3cc(Cl)c(O)c(Cl)c3)nc2c1N[C@H]1CC[C@H](CN(C)C)CC1
Outline: as §1

[14] = compound: CC(C)(C)Cn1c(N)nc2ccc(-c3[nH]c(C(C)(C)C)nc3-c3ccc(F)cc3)nc21 [ralimetinib]
Outline: as §1

[15] = compound: CC(C)(O)CC(=O)NCCn1ccc2ncnc(Nc3ccc(Oc4cccc(C(F)(F)F)c4)c(Cl)c3)c21
Outline: as §1

[16] = compound: CC(C)C1=C2N=C(C=C(N2N=C1)NCC3=CC=CC=C3)NCCCCCCN
Outline: as §1

[17] = compound: CC(C)C[C@@H](C=O)NC(=O)[C@H](CC(C)C)NC(=O)[C@H](CC(C)C)NC(=O)OCc1ccccc1
Outline: as §1

[18] = compound: CC(C)N(C[C@H]1O[C@@H](n2cnc3c(N)ncnc32)[C@H](O)[C@@H]1O)[C@H]1C[C@@H](CCc2nc3cc(C(C)(C)C)ccc3[nH]2)C1 [pinometostat]
Outline: as §1

[19] = compound: CC1=C(C(CC(=O)N1)C2=CC=C(C=C2)C(F)(F)F)C(=O)NC3=C(C=C4C(=C3)C=NN4)F
Outline: as §1

[20] = compound: CC1=C(C2=C(C=C1)C(=O)C3=CC=CC=C3N2CCCN)C
Outline: as §1

Chain of UniProt Q13428 (Q13428 whole entry, looked up): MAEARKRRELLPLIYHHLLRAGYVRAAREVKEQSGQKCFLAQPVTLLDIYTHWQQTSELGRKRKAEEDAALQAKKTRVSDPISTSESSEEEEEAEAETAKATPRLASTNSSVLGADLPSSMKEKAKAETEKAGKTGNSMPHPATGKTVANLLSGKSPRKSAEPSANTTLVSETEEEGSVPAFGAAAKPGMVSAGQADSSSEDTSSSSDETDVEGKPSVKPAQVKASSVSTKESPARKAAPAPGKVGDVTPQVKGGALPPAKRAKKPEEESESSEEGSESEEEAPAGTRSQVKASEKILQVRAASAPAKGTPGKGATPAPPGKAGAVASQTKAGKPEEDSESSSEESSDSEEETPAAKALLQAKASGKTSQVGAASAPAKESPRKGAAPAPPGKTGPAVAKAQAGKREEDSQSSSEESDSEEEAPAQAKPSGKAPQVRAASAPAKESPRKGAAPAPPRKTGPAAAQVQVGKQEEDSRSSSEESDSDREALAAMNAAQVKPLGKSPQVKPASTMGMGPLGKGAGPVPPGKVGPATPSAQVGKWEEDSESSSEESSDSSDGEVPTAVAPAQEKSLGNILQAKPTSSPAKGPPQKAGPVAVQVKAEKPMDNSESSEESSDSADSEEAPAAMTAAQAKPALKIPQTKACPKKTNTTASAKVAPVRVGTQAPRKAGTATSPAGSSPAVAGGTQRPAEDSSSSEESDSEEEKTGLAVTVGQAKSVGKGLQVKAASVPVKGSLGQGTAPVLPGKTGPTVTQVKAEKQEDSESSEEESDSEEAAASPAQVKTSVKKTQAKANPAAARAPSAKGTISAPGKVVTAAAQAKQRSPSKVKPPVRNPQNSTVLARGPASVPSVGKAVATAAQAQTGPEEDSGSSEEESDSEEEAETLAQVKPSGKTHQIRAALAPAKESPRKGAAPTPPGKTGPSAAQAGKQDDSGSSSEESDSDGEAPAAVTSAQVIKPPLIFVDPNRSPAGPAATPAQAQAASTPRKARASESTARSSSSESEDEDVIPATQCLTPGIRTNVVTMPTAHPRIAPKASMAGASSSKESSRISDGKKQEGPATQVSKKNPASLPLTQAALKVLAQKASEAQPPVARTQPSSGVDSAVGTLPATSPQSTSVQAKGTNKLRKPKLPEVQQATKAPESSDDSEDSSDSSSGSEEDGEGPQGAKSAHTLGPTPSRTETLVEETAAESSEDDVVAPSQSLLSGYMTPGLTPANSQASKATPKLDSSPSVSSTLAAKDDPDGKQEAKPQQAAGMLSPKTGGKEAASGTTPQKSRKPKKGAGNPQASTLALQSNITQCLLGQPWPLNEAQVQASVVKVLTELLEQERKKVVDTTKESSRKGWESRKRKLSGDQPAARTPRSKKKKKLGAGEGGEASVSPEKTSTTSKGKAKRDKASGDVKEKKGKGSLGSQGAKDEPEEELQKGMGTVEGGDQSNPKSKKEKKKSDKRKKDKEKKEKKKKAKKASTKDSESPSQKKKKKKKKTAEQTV
Chain of UniProt Q99805 (Q99805 whole entry, looked up): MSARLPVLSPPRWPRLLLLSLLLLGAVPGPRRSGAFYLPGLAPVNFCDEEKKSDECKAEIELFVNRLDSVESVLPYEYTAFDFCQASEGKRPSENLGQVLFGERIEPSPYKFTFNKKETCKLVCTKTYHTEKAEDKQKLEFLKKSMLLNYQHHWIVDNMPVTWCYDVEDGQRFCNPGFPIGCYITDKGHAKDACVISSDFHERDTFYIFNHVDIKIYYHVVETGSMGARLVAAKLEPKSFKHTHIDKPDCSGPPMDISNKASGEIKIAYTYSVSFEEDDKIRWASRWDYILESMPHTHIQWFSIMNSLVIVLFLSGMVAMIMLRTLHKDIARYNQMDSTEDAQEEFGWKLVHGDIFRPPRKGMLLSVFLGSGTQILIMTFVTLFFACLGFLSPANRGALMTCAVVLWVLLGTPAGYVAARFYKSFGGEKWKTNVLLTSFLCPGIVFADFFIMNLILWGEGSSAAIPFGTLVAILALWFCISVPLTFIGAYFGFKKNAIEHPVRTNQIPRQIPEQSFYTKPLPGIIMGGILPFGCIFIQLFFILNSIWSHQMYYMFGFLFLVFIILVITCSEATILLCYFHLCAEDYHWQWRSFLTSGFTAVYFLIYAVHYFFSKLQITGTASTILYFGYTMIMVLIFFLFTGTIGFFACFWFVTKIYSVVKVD
Chain of UniProt Q8N0X7 (Q8N0X7 whole entry, looked up): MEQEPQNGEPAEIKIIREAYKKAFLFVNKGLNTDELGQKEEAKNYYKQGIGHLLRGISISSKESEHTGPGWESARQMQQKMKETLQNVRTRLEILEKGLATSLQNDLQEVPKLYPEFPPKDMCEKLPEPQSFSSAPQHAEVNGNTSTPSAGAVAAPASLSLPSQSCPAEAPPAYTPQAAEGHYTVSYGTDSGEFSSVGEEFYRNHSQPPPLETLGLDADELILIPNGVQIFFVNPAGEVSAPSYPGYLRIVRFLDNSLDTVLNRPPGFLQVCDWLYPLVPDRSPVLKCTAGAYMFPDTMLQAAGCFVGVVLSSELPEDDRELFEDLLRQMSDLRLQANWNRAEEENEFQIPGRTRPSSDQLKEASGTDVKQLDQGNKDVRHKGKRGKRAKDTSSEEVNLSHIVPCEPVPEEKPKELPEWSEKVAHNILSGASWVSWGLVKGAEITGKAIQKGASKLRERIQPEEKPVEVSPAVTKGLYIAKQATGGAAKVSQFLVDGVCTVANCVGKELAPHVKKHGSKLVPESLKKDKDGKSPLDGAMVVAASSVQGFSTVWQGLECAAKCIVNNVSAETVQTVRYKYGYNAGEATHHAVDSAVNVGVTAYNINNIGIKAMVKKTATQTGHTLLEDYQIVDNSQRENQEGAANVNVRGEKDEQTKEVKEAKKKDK
Chain of UniProt Q9Y2W1 (Q9Y2W1 whole entry, looked up): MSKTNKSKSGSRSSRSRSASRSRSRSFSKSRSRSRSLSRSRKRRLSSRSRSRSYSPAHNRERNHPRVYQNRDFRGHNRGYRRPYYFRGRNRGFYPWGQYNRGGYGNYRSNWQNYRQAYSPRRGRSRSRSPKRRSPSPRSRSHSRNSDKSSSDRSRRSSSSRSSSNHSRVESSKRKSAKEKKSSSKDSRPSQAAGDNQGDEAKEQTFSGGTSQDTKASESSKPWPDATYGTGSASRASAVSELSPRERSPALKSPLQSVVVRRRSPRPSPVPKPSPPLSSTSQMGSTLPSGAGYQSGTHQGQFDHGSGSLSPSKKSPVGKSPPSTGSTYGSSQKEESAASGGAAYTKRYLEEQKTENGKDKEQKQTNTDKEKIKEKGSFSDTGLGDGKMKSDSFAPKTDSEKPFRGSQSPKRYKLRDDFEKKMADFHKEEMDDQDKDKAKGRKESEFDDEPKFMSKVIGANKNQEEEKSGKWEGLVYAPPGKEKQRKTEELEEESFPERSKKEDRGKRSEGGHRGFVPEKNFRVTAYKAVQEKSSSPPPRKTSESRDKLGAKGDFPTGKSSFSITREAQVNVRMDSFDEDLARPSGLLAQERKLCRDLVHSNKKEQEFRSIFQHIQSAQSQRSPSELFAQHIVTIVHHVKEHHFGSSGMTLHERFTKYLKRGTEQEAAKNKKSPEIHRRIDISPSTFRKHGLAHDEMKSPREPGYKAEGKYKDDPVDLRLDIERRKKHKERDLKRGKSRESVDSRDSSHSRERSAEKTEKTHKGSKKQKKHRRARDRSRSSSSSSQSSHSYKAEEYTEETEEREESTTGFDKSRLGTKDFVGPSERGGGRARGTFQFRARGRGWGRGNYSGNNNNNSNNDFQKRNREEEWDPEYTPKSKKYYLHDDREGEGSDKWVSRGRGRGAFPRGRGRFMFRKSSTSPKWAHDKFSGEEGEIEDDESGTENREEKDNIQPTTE
Chain of UniProt Q969G3 (Q969G3 whole entry, looked up): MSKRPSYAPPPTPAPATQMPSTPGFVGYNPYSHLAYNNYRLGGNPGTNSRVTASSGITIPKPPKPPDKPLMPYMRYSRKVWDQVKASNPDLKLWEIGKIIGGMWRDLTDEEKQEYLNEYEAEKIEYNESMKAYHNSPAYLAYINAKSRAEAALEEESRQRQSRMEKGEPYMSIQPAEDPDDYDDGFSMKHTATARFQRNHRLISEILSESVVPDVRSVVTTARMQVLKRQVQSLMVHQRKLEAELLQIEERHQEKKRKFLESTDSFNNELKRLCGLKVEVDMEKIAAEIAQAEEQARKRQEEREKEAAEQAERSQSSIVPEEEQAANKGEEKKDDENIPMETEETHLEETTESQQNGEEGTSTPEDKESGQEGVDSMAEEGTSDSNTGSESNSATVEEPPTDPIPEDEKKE
Chain of UniProt P53597 (P53597 whole entry, looked up): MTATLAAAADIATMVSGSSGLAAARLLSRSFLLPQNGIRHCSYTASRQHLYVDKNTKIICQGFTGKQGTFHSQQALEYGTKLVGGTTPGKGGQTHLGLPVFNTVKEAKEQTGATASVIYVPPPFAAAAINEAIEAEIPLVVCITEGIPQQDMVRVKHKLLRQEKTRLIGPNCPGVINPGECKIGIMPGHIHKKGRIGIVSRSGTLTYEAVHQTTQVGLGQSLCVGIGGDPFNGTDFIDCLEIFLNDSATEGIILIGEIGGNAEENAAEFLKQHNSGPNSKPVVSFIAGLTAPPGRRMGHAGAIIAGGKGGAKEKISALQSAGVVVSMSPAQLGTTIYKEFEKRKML
Chain of UniProt P51571 (P51571 whole entry, looked up): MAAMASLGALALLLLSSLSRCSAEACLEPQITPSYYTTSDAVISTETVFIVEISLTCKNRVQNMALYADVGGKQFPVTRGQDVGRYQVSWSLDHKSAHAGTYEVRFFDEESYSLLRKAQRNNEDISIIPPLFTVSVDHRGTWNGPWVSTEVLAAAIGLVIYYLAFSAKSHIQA
Chain of UniProt Q15527 (Q15527 whole entry, looked up): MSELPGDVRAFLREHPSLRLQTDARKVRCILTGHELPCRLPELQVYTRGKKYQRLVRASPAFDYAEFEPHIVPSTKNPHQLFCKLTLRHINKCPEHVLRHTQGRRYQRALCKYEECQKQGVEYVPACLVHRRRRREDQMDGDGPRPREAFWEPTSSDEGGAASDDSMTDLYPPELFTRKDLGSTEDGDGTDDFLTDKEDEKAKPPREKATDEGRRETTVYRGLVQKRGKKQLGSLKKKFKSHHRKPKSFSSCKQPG

Target | log2 fold change [1] | log2 fold change [2] | log2 fold change [3] | log2 fold change [4] | log2 fold change [5] | log2 fold change [6] | log2 fold change [7] | log2 fold change [8] | log2 fold change [9] | log2 fold change [10] | log2 fold change [11] | log2 fold change [12] | log2 fold change [13] | log2 fold change [14] | log2 fold change [15] | log2 fold change [16] | log2 fold change [17] | log2 fold change [18] | log2 fold change [19] | log2 fold change [20]
SMARCE1 (UniProt Q969G3) | 0.101 | 0.04 | 0.017 | 0 | 0.009 | 0 | 0.001 | -0.057 | 0.075 | -0.127 | -0.29 | 0.185 | -0.006 | 0.163 | -0.043 | -0.128 | -0.037 | -0.031 | 0.21 | -0.091
TCOF1 isoform 4 (UniProt Q13428) | 0.035 | -0.005 | -0.005 | -0.008 | -0.002 | 0.014 | -0.024 | -0.001 | -0.043 | -0.107 | -0.009 | -0.034 | -0.13 | 0.028 | 0.023 | -0.042 | -0.083 | 0.024 | 0.015 | -0.664 (active)
SPART (UniProt Q8N0X7) | 0.024 | 0.008 | 0.057 | 0.008 | 0.07 | 0.002 | -0.008 | -0.014 | -0.033 | -0.055 | 0.008 | -0.033 | -0.084 | 0.02 | -0.058 | -0.056 | -0.011 | 0.034 | -0.04 | 0.128
THRAP3 (UniProt Q9Y2W1) | 0.081 | 0.023 | -0.071 | 0.067 | -0.094 | -0.002 | -0.097 | -0.171 | 0.038 | -0.09 | -0.116 | 0.01 | -0.581 (active) | -0.026 | -0.032 | -0.12 | 0.075 | 0.057 | 0.066 | -0.018
TM9SF2 (UniProt Q99805) | 0.012 | 0.025 | 0.037 | -0.006 | 0.027 | -0.021 | 0.04 | 0.009 | -0.04 | 0.063 | 0.06 | 0.01 | -0.04 | -0.049 | 0.021 | -0.436 (active) | -0.012 | -0.003 | 0.008 | 0.027
SURF2 (UniProt Q15527) | 0.021 | -0.067 | 0.039 | -0.03 | -0.068 | 0.113 | -0.057 | 0.027 | -0.043 | 0.009 | 0.071 | 0.004 | -0.043 | -0.117 | -0.014 | 0.131 | 0.022 | 0.01 | -0.036 | -0.238 (active)
SUCLG1 (UniProt P53597) | 0.033 | 0.027 | 0.052 | -0.004 | 0.012 | -0.017 | 0.061 | -0.017 | 0.021 | 0.034 | 0.048 | 0.01 | -0.018 | -0.039 | -0.07 | -0.058 | -0.01 | -0.04 | -0.017 | 0.053
SSR4 (UniProt P51571) | -0.016 | 0.055 | 0.041 | 0.051 | 0.059 | 0.007 | -0.031 | -0.002 | 0 | -0.025 | 0.003 | 0.032 | -0.033 | 0.049 | -0.034 | -0.03 | 0.032 | -0.028 | -0.015 | 0.09
